# Assay results from PubChem BioAssay (NCI).
# This is part of a sample that, as a whole, favours compounds with a hit. Of some 83,000 tested, about 20% had one in any assay.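 Cells were grown in 96-well plates and exposed to the test compound at a single concentration for 48 hours; results are reported as percent growth, with values below 10 considered active.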 Calls of active or inactive are those of the source.
# System: NCI-H522 lung
# Assay: NCI-60 one-dose screen, 48 h (100 = growth as untreated, 0 = no growth, -100 = all killed)
# Details: 10 µM unless noted
row,Compound,growth
1,O=C1C=Cc2ncccc2C1=O,88.8% (inactive)
2,COc1cc2c(cc1OC)C(=O)/C(=C/c1cc(-c3ccc4c(c3)OCO4)n[nH]1)C2,-63.6% (active)
3,CCN(CC)CCCCCCNc1ccnc2cc(Cl)ccc12,125% (inactive)
4,COC(c1ccccc1)(c1ccccc1)c1ccccc1,116% (inactive)
5,CC(CNc1nc(Nc2ccc(Cl)c(Cl)c2)nc(C(Cl)(Cl)Cl)n1)N(C)C (stereo unspecified),-86.8% (active)
6,COc1cccc2c1C(=O)c1c(O)c3c(c(O)c1C2=O)C[C@@](O)(C(=O)CO)C[C@@H]3OC1C[C@H](N)[C@H](O)[C@H](C)O1 (stereo partly specified),-61.1% (active)
7,NC(=O)[C@@H]1CC2CCC1C2 (stereo partly specified),108% (inactive)
8,COc1cc2[nH]c(C(=O)c3cc(OC)c(OC)c(OC)c3)c(N)c2cc1C#CCO,-6.03% (active)
9,CN(C)c1ccc(N=C2C=CC(=O)C=C2)cc1,72% (inactive)
10,COc1ccc(C(=O)c2cc(OC)c(OC)c(OC)c2)cc1/C=C/C(=O)c1cc(OC)c(OC)c(OC)c1,84% (inactive)
11,Nc1c(C(=O)Nc2cccc(Br)c2)sc2nc3c(cc12)C(=O)CCC3,-20% (active)
12,O=C1NC(=Nc2ccc(S(=O)(=O)Nc3nccs3)cc2)S/C1=C\c1coc2ccccc2c1=O,103% (inactive)
13,COc1ccc(C(=O)/C=C/c2cc(-c3cc(OC)c(OC)c(OC)c3)n[nH]2)cc1OC,-78.5% (active)
14,COc1cc2[nH]c(C(=O)c3cc(OC)c(OC)c(OC)c3)c(N)c2cc1C#CC1CC1,-4.22% (active)
15,O=C(NC1=CC(=O)c2ccccc2C1=O)c1ccccc1,-48.8% (active)
16,COC(=O)c1cc(=O)nc(N/N=C/c2ccc(C)cc2)s1,91.9% (inactive)
17,COc1cc(C(=O)/C=C/c2cc(-c3ccc4c(c3)OCO4)n[nH]2)cc(OC)c1OC,17.4% (inactive)
18,O=C(/C=C\c1ccc2c(c1)OCO2)/C=C/c1ccc2c(c1)OCO2,97.4% (inactive)
19,COc1cc(-c2cc(-c3nc4cc(Cl)c(Cl)cc4[nH]3)[nH]n2)cc(OC)c1OC,45.8% (inactive)

row,Compound,growth
1,COC1=C(Br)C(=O)C(OC)=C(Br)C1=O,86.3% (inactive)
2,COc1ccc2c(c1)C/C(=C\c1cc(-c3ccc4c(c3)OCO4)n[nH]1)C2=O,105% (inactive)
3,CC(C)(C)c1ccc(OP(=S)(N/N=C/c2ccccc2O)Oc2ccc(C(C)(C)C)cc2)cc1,12.1% (inactive)
4,OCC12CCCC(CO)(COC1)C2O (stereo unspecified),111% (inactive)
5,COc1ccc(-c2cc(/C=C/C(=O)c3ccc(N)cc3)[nH]n2)cc1,-24.3% (active)
6,O=c1c(CNc2ccc(S(=O)(=O)Nc3ncccn3)cc2)coc2ccccc12,89.7% (inactive)
7,NC(Cc1ccc(O)cc1)C(=O)N/N=C/c1ccccc1O (stereo unspecified),96.6% (inactive)
8,COc1ccc2c(c1)C/C(=C\c1cc(-c3cc(OC)c(OC)c(OC)c3)n[nH]1)C2=O,60.6% (inactive)
9,O=c1c(CNc2ccc(S(=O)(=O)Nc3nccs3)cc2)coc2ccccc12,82.8% (inactive)
10,Nc1c(C(=O)Nc2cccc(Cl)c2)sc2ncc(Cl)cc12,97.4% (inactive)
11,CCN(CC)CCCCCNc1cc(OC(=O)c2ccccc2)cc2cccnc12,124% (inactive)
12,Fc1ccc2nc(-c3cc(-c4ccc5c(c4)OCO5)n[nH]3)[nH]c2c1,33.7% (inactive)
13,C#Cc1cc2c(N)c(C(=O)c3cc(OC)c(OC)c(OC)c3)[nH]c2cc1OC,-4.05% (active)
14,Cc1cc(Cl)c2c(N(C)C)cccc2n1,-75.5% (active)
15,COc1ccc(/C=C2\N=C(c3ccccc3)N(c3cc(OC)c(OC)cc3C(=O)N3N=C(C)CC3=O)C2=O)cc1,82.6% (inactive)
16,COc1ccc2nc(-c3c(-c4ccccc4)nc4ncccn34)[nH]c2c1,88.7% (inactive)
17,O=C1C=C(C(O)c2ccc(O)cc2)C(=O)c2ccccc21 (stereo unspecified),92.8% (inactive)
18,Cc1ccc(-c2nc3ccc(Cl)cc3c(=O)n2N2C(=O)CSC2c2ccccc2Cl)cc1 (stereo unspecified),76.9% (inactive)
19,NS(=O)(=O)c1ccc(CCNC(=O)/C=C/c2ccc(Cl)cc2)cc1,89.8% (inactive)

# System: A549/ATCC NSCLC
# Assay: as above
# Details: 10 µM unless noted
row,Compound,growth
1,O=C1C=Cc2ncccc2C1=O,105% (inactive)
2,COc1cc2c(cc1OC)C(=O)/C(=C/c1cc(-c3ccc4c(c3)OCO4)n[nH]1)C2,27.8% (inactive)
3,CCN(CC)CCCCCCNc1ccnc2cc(Cl)ccc12,96.2% (inactive)
4,COC(c1ccccc1)(c1ccccc1)c1ccccc1,104% (inactive)
5,CC(CNc1nc(Nc2ccc(Cl)c(Cl)c2)nc(C(Cl)(Cl)Cl)n1)N(C)C (stereo unspecified),4.96% (active)
6,COc1cccc2c1C(=O)c1c(O)c3c(c(O)c1C2=O)C[C@@](O)(C(=O)CO)C[C@@H]3OC1C[C@H](N)[C@H](O)[C@H](C)O1 (stereo partly specified),8.81% (active)
7,NC(=O)[C@@H]1CC2CCC1C2 (stereo partly specified),110% (inactive)
8,COc1cc2[nH]c(C(=O)c3cc(OC)c(OC)c(OC)c3)c(N)c2cc1C#CCO,33% (inactive)
9,CN(C)c1ccc(N=C2C=CC(=O)C=C2)cc1,102% (inactive)
10,COc1ccc(C(=O)c2cc(OC)c(OC)c(OC)c2)cc1/C=C/C(=O)c1cc(OC)c(OC)c(OC)c1,92.9% (inactive)
11,Nc1c(C(=O)Nc2cccc(Br)c2)sc2nc3c(cc12)C(=O)CCC3,24.4% (inactive)
12,O=C1NC(=Nc2ccc(S(=O)(=O)Nc3nccs3)cc2)S/C1=C\c1coc2ccccc2c1=O,99.7% (inactive)
13,COc1ccc(C(=O)/C=C/c2cc(-c3cc(OC)c(OC)c(OC)c3)n[nH]2)cc1OC,31.3% (inactive)
14,COc1cc2[nH]c(C(=O)c3cc(OC)c(OC)c(OC)c3)c(N)c2cc1C#CC1CC1,42.9% (inactive)
15,O=C(NC1=CC(=O)c2ccccc2C1=O)c1ccccc1,23.8% (inactive)
16,COC(=O)c1cc(=O)nc(N/N=C/c2ccc(C)cc2)s1,101% (inactive)
17,COc1cc(C(=O)/C=C/c2cc(-c3ccc4c(c3)OCO4)n[nH]2)cc(OC)c1OC,28.8% (inactive)
18,O=C(/C=C\c1ccc2c(c1)OCO2)/C=C/c1ccc2c(c1)OCO2,92.9% (inactive)
19,COc1cc(-c2cc(-c3nc4cc(Cl)c(Cl)cc4[nH]3)[nH]n2)cc(OC)c1OC,69.5% (inactive)

row,Compound,growth
1,COC1=C(Br)C(=O)C(OC)=C(Br)C1=O,102% (inactive)
2,COc1ccc2c(c1)C/C(=C\c1cc(-c3ccc4c(c3)OCO4)n[nH]1)C2=O,95.7% (inactive)
3,CC(C)(C)c1ccc(OP(=S)(N/N=C/c2ccccc2O)Oc2ccc(C(C)(C)C)cc2)cc1,56.7% (inactive)
4,OCC12CCCC(CO)(COC1)C2O (stereo unspecified),101% (inactive)
5,COc1ccc(-c2cc(/C=C/C(=O)c3ccc(N)cc3)[nH]n2)cc1,18.6% (inactive)
6,O=c1c(CNc2ccc(S(=O)(=O)Nc3ncccn3)cc2)coc2ccccc12,93.5% (inactive)
7,NC(Cc1ccc(O)cc1)C(=O)N/N=C/c1ccccc1O (stereo unspecified),97.5% (inactive)
8,COc1ccc2c(c1)C/C(=C\c1cc(-c3cc(OC)c(OC)c(OC)c3)n[nH]1)C2=O,92.9% (inactive)
9,O=c1c(CNc2ccc(S(=O)(=O)Nc3nccs3)cc2)coc2ccccc12,95.5% (inactive)
10,Nc1c(C(=O)Nc2cccc(Cl)c2)sc2ncc(Cl)cc12,43.4% (inactive)
11,CCN(CC)CCCCCNc1cc(OC(=O)c2ccccc2)cc2cccnc12,122% (inactive)
12,Fc1ccc2nc(-c3cc(-c4ccc5c(c4)OCO5)n[nH]3)[nH]c2c1,60.1% (inactive)
13,C#Cc1cc2c(N)c(C(=O)c3cc(OC)c(OC)c(OC)c3)[nH]c2cc1OC,45.4% (inactive)
14,Cc1cc(Cl)c2c(N(C)C)cccc2n1,100% (inactive)
15,COc1ccc(/C=C2\N=C(c3ccccc3)N(c3cc(OC)c(OC)cc3C(=O)N3N=C(C)CC3=O)C2=O)cc1,104% (inactive)
16,COc1ccc2nc(-c3c(-c4ccccc4)nc4ncccn34)[nH]c2c1,97.8% (inactive)
17,O=C1C=C(C(O)c2ccc(O)cc2)C(=O)c2ccccc21 (stereo unspecified),104% (inactive)
18,Cc1ccc(-c2nc3ccc(Cl)cc3c(=O)n2N2C(=O)CSC2c2ccccc2Cl)cc1 (stereo unspecified),13.2% (inactive)
19,NS(=O)(=O)c1ccc(CCNC(=O)/C=C/c2ccc(Cl)cc2)cc1,95.9% (inactive)
